Screens deposited in PubChem BioAssay by National Center for Advancing Translational Sciences (NCATS).
SMN2 splice enh – increases expression of the SMN2 splice variant; HEK293 SMN2-luciferase splicing reporter, luminescence, 30-36 h; Potency, µM (doses to about 46.1 µM), inactives show at the top dose activity change, positive = activation, most hits filed as activators; 2.8% of 210,000 active; AID 1458; also: % of control where 0% means no effect; nearly all actives have a fitted effect of over 55% in size
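qHTS luciferase splicing reporter: luminescence rises when SMN2 exon 7 is included in transfected HEK293 cells. Compound exposure lasted 30-36 h at 37C, with 4.5 mM final sodium butyrate as control, followed by a ONE-Glo read.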
ELG1 genotox – inducers of genotoxicity in HEK293T ELG1-luciferase cells | HEK293T ELG1-luciferase reporter, luminescence, 16 h | Potency, µM (series often up to 46 µM), without a hit: at the top dose activity change, positive = activation, usual class: activators | 1.3% of 330,000 active | AID 504466; also: % of control where 0% means no effect; nearly all actives have a fitted effect of over 60% in size
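Cells (2,000/well) expressing the ELG1-luciferase fusion are dosed by pin tool and kept 16 hr at 37 °C, 5% CO2. Signal comes from ONE-Glo luciferase reagent after 30 min at room temperature.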
FLuc counter – counter-screen for miR-21 project: firefly luciferase inhibitors or activators; Potency, µM (top dose mostly 57.5 µM), inactives show top-dose activity change, negative = inhibition, actives largely listed as inhibitors; 6.9% of 360,000 active; purified FLuc, Km substrates, luminescence inhibition;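 also: plate controls were vehicle for no effect and reference inhibitor for full effect; nearly all actives have a fitted effect of over 55% in size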
Target sequence (P08659 whole entry, looked up): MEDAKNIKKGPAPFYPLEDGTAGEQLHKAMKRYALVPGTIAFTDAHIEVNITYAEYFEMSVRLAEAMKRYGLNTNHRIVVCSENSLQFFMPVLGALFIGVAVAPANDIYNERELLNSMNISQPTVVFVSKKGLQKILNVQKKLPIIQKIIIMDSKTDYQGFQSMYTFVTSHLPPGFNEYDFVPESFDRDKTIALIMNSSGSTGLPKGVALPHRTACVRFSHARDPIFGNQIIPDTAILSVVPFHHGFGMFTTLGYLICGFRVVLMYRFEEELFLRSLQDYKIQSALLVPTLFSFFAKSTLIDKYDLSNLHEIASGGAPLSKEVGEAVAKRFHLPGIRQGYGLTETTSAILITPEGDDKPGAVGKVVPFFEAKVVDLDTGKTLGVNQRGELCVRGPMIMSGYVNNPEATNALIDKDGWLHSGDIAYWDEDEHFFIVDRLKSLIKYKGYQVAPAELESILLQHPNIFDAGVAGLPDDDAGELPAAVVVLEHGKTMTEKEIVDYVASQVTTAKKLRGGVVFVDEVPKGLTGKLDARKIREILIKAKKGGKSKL
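Biochemical qHTS of compounds, final roughly 60 µM downward over six points, against 10 nM purified firefly luciferase using Km concentrations of substrates (10 uM D-luciferin, 10 uM ATP) in Tris acetate pH 7.5 buffer; luminescence output.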
Rab9 promoter act – activators of Rab9 promoter; Huh7 Rab9 promoter-luciferase reporter, luminescence, 24 h; Potency, µM (top dose mostly 9.22 µM), for the others: top-dose activation, negative = inhibition, hits mostly activators; AID 485297; 2.8% of 320,000 active; also: % of control where 0% means no effect; nearly all actives have a fitted effect of over 60% in size
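Huh7 reporter line, Rab9 promoter upstream of luciferase. Compound exposure 24 h at 37 °C in reduced-serum medium with 10% FBS. Read-out: luminescence.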
NPC1 promoter act – NPC1 promoter activation; AID 485313; Huh7 NPC1 promoter luciferase reporter, 24 h; 2.4% of 320,000 active; Potency, µM (top dose mostly 9.22 µM), for inactives: top-dose activation, usual class: activators; also: % of control where 0% means no effect; nearly all actives have a fitted effect of over 60% in size
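Luminescence from an NPC1 promoter-driven luciferase reporter in stably transfected Huh7 cells was measured after 24 h compound treatment at 37 °C, followed by 10 min ambient incubation with luciferase detection reagent.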
* marks the source's active call; other numbers are inactive results; u = inconclusive; x = no result shown; [ ] = dose if it differs, or a comment. Rows were chosen to be rich in hits. Some 7.5% of all compounds tested hit in one or more screens of this group. Calls follow the shape of the dose curve; as a rule, active = well fitted curve in the direction sought with a large enough effect; inconclusive = small, poorly fitted or top-dose-only effect, or another doubt; inactive = no such curve, though single readings can be large; an effect the other way counts as inactive or inconclusive. Potency is read from the fitted curve at half-maximal effect.

SMILES	SMN2 splice enh	ELG1 genotox	FLuc counter	Rab9 promoter act	NPC1 promoter act
Cc1cc(C(=O)COC(=O)C(C)NC(N)=O)c(C)n1Cc1ccco1 (configuration not stated)	4%	17%	13µM*	28%	5%
Cc1cc(C)c2nc(SCC(=O)N3CC(=O)Nc4ccccc43)c(C#N)cc2c1	-58%	12%	12µM*	-31%	-19%
Cc1cc(C)cc(NC(=O)Nc2ccc3nc(N4CCN(C)CC4)cc(C)c3c2)c1	x	x	-20%	x	x
C(#Cc1ccccc1)Cn1nnc2ccccc21	22%	u	17µM*	u	u
Cc1ccc(Nc2nc(N)c3ccccc3n2)cc1C	x	u	0.54µM*	0.5µM*	0.5µM*
Cc1c(CC(=O)O)c(=O)oc2cc(OCc3ccc(F)cc3F)ccc12	x	3%	17µM*	-2%	1%
O=C(O)CC1(CC(=O)Nc2ccc(Br)cc2)CCCCC1	-29%	-10%	u	2%	0%
CCCC1CCc2c(sc(NC(=O)c3cccs3)c2C(N)=O)C1 (configuration not stated)	4%	5%	3.4µM*	u	u
O=C(c1ccc2c(c1)N(Cc1ccc(Cl)cc1)C(=O)c1ccccc1S2=O)N1CCC(Cc2ccccc2)CC1 (configuration not stated)	2%	x	-4%	x	x
O=C(Nc1ccc2nc(SCC(=O)N3CCCC3)sc2c1)c1ccccc1	x	x	-19%	x	x
O=C(N/C(=C/c1cccnc1)C(=O)N1CCCCCC1)c1cccc(Br)c1	x	-1%	0%	-2%	-1%
O=S(=O)(c1ccc(Nc2ccc(-c3ccc4c(c3)OCCO4)nn2)cc1)N1CCCC1	5%	2%	5.4µM*	20%	17%
CCCN(CC(=O)Nc1ccccc1C)C(=O)c1ccc(C2SCCS2)cc1	x	-2%	5%	1%	0%
Cc1ccc(NC(=O)C2CCCN(c3ncnc4onc(-c5ccc(F)cc5)c34)C2)c(Cl)c1 (configuration not stated)	x	x	-9%	x	x
CCOC(=O)c1ccc(NC(=S)Nc2ccc(C)cc2)cc1	-6%	14%	u	-11%	10%
CCN(CC)C(=O)[C@H]1CC(CC(=O)NCCN2CCOCC2)C(=O)N2CCc3c([nH]c4ccc(OC)cc34)[C@]12C (some centres not stated)	x	-3%	x	x	x
CCN(CCn1cccn1)C(=O)c1cc(COc2cc(C)ccc2C)on1	x	u	9.5µM*	3.5µM*	3.5µM*
CN(/N=C/c1cccnc1)c1cnn(-c2ccc(F)c(Cl)c2)c(=O)c1Cl	x	10%	4%	-4%	-3%
Clc1ccc(/C=N/Nc2ccccn2)cc1	x	u	6.7µM*	3.2µM*	u
COc1ccc(OCc2cc(C(=O)NC3Cc4ccccc4C3)no2)c(Cl)c1	x	-5%	3%	-10%	-24%
COc1cc(O)c2c(c1)OC(C)(C)CC2=O	-8%	-1%	-2%	-4%	-1%
CCc1ccc(NC(=O)c2cc(C)no2)cc1	x	u	12µM*	u	u
Cc1cc(N2CCOCC2)n2cc(-c3ccc(F)cc3)nc2n1	x	4%	u	-2%	3%
CN1C(=O)c2ccc(NC(=O)c3cccc(N4C(=O)CCC4=O)c3)cc2C1=O	-10%	-2%	-20%	-4%	-2%
Cc1ccccc1Nc1c(-c2ccc(N3CCOCC3)cc2)nc2ccc(Cl)cn12	4%	x	2.4µM*	x	x
SMILES	SMN2 splice enh	ELG1 genotox	FLuc counter	Rab9 promoter act	NPC1 promoter act
Cc1ccc(C)c(OCC(=O)Nc2c[nH]c(=O)[nH]c2=O)c1	5%	3%	-1%	-15%	-11%
CCOC(=O)c1ccc(NC(=O)CN2C(=O)C3C4C=CC(C4)C3C2=O)cc1 (configuration not stated)	2%	-1%	-1%	0%	0%
O=C(c1ccco1)N1CCN(Cc2nnc(-c3ccccc3F)o2)CC1	x	1%	0%	5%	0%
CC[C@H]1OC(=O)[C@H](C)[C@@H](O[C@H]2C[C@@](C)(OC)[C@@H](O)[C@H](C)O2)[C@H](C)[C@@H](O[C@@H]2O[C@H](C)C[C@H](N(C)C)[C@H]2O)[C@](C)(O)C[C@@H](C)CN(C)[C@H](C)[C@@H](O)[C@]1(C)O	-4%	x	x	x	x
COc1ccccc1NC(=O)Nc1ccc2c(c1)OCCO2	u	12%	12µM*	24%	19%
C#Cc1cccc(NC(=O)c2ccc3c(c2)C(=O)N(Cc2cccnc2)C3=O)c1	x	1%	13µM*	-5%	3%
CCOc1ccc(NC(=O)C2CCN(S(=O)(=O)c3cccs3)CC2)cc1	x	-16%	2%	-5%	0%
COc1cc(C(=O)Nc2ccc(N(C)C)cc2)c([N+](=O)[O-])cc1OC	-3%	u	4.8µM*	-4%	9%
CCCNC(=O)NC(=O)COC(=O)/C=C/c1cc(Br)ccc1F	x	2%	-7%	-1%	0%
O=C(c1cn(-c2ccccc2)nc1-c1cccs1)N1CCOCC1	-8%	1%	u	-4%	-1%
Cn1c2ccccc2c2nnc(SCC(=O)Nc3ccccc3F)nc21	x	2%	-19%	6%	4%
Cc1nc(COC(=O)c2cc(O)c3ccccc3c2O)cs1	-1%	0%	5.4µM*	4%	-2%
Nc1cc(N)cc(-c2nc3ccccc3[nH]2)c1	u	u	24µM*	25%	25%
CCOc1ccccc1C(=O)Nc1cccc2ccccc12	x	-5%	-5%	0%	1%
CCC(=O)Nc1cc(OC)c(NC(=O)c2ccccc2)cc1OC	u	-6%	-3%	-1%	-1%
NCCCC[C@@H](C(=O)NCCCCCCCCCCC(=O)N1CCNCC1)n1cc(CCO)nn1	x	2%	-2%	1%	-1%
O=Cc1cnc(N2CCCCC2)s1	9%	4%	-1%	1%	-3%
CC(C)(C)OC(=O)N1CCN(C(=O)c2[nH]cnc2C(=O)Nc2nccs2)CC1	x	1%	-9%	0%	0%
O=C(/C=C/c1ccccc1)NC1CC2CCC1C2 (configuration not stated)	u	u	19µM*	17%	22%
CC(C)c1ccc(C2=CC(c3cccc(Cl)c3)n3c(nc4ccccc43)N2)cc1 (configuration not stated)	x	x	21µM*	x	x
COc1ccc(C2C3=C(N=C4SCC(=O)N42)c2ccccc2CC3)cc1OC (configuration not stated)	-17%	-1%	-13%	2%	1%
O=C(N/N=C/c1ccc(Br)o1)c1ccc2c(c1)OCCO2	11µM*	u	6µM*	3.2µM*	3.2µM*
COc1ccccc1/C=C1\Oc2cc(OC(=O)N3CCOCC3)ccc2C1=O	x	4%	11µM*	14%	19%
Cc1cc(NC(=O)Cn2nnc(-c3ccccc3N)n2)no1	-3%	0%	10%	-7%	-3%
COc1ccc(-c2[nH]ncc2/C=N/NC(=O)c2ccncc2)c(OC)c1	x	-1%	3%	-1%	1%
SMILES	SMN2 splice enh	ELG1 genotox	FLuc counter	Rab9 promoter act	NPC1 promoter act
COc1ccc(-n2c(C)cc(/C=C3\SC(=S)N(Cc4ccco4)C3=O)c2C)cc1	1%[1.84 µM]	3%	u	u	18%
C=CCOc1ccc(CN(C)CC(=O)Nc2ccc3c(c2)CCC3)cc1	-4%	-4%	-2%	1%	-5%
O=C(O)c1cc(S(=O)(=O)N2CCN(c3ccccn3)CC2)ccc1Cl	8%	-1%	-8%	-1%	0%
Cc1ccc(NC(=O)c2nc3nccc(C)n3n2)c(C)c1	11µM*	u	u	u	u
O=C(c1ccc2c3n(nc2c1)-c1ccccc1CO3)N1CCCCC1	x	u	3.4µM*	0.89µM*	0.79µM*
Cc1ccc2nc(-c3ccc(N4CCOCC4)cc3)c(Nc3ccccc3C)n2c1	u	x	1.9µM*	x	x
